Screening results: PubChem BioAssay, National Center for Advancing Translational Sciences (NCATS)
Compounds with a hit are over-represented: about 2.4% of the library has one in this group of screens.
D2 PAM-1: Beta-Arrestin HTS for Positive Allosteric Modulators of the Human D2 Dopamine Receptor: Potentiators | 0.23% of 360,000 active | potentiation, % (concentration not given with the values) | DiscoveRx D2 beta-arrestin cells, luminescence, 90 min; 100% = 57 uM dopamine signal | AID 624464, 2012 | D(2) dopamine receptor (Homo sapiens), P14416; in the data active = potentiation above about 50%
Target sequence (P14416 whole entry, looked up): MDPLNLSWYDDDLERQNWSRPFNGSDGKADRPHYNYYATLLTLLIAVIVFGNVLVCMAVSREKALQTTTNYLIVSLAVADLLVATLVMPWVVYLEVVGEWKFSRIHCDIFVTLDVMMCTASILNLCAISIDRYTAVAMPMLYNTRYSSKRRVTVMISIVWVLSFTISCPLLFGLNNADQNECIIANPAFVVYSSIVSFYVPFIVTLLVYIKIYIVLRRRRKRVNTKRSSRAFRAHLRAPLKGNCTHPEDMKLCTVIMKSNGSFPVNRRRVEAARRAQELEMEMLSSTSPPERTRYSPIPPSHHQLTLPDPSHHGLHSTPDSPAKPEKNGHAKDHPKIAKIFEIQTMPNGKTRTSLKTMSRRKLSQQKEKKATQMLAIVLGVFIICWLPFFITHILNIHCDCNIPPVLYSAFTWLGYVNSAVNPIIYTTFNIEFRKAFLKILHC
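PathHunter D2 cells, attached overnight at 37 deg C, received compound in DMSO plus dopamine at EC20 (50 nM final) for 90 min at 37 deg C. Beta-arrestin recruitment was read as luminescence after 1 h with detection reagent at ambient temperature.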
D2 antagonist: HTS Assay for Allosteric Antagonists of the Human D2 Dopamine Receptor: Primary Screen for Antagonists | HEK293 TREx D2 cells, calcium flux, dopamine EC80 | inhibition, % at 10 µM | 2% of 340,000 active; in the data active = inhibition above about 30%; inactive = below that, where a call was filed; also: 0% is about no effect
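Dopamine at EC80 is the agonist stimulus; test compounds precede it by 180 s. Calcium flux read kinetically in a force-coupled, inducible HEK293 T-REx D2 cell line.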
D2 ag-1: HTS Assay for Allosteric Agonists of the Human D2 Dopamine Receptor: Primary Screen for Agonists. D(2) dopamine receptor (Homo sapiens), P14416. HEK293 T-REx D2 cells, calcium flux agonist mode. activation, % at 2 µM. 0.53% of 340,000 active. AID 485358, 2010;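 active = activation over 3 SD above normal in the single-dose calcium agonist read, cut at about 30% in these data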; also: 0% is about no effect
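Tetracycline-induced HEK293 T-REx cells with force-coupled D2 receptor, plated overnight at 30 C, loaded with no-wash calcium dye. After a 10 s baseline, compound was pin-added and calcium flux read kinetically for 180 s; calcium rises flagged agonists.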
D2 ag-2: Beta-Arrestin HTS for Positive Allosteric Modulators of the Human D2 Dopamine Receptor: Agonists. D(2) dopamine receptor (Homo sapiens), P14416. DiscoveRx PathHunter D2 beta-arrestin, luminescence, 90 min; 100% = 57 uM dopamine signal. activation, % (concentration not given with the values). 0.084% of 360,000 active; in the data active = activation above about 40%
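DiscoveRx PathHunter D2 beta-arrestin cells (2,100/well) attached overnight, then compound-stimulated 90 min at 37 C in HBSS/10 mM HEPES/0.1% Tween-20 buffer; beta-galactosidase complementation read by luminescence after 1 h at ambient temperature. Dopamine 57 uM final (EC100) as control.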
D2 PAM-2: HTS Assay for Positive Allosteric Modulators of the Human D2 Dopamine Receptor: Primary Screen for Potentiators; D(2) dopamine receptor (Homo sapiens), P14416; HEK293 T-REx D2, calcium flux, EC20 dopamine potentiation; potentiation, % at 10 µM; 0.34% of 340,000 active;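 active = potentiation over 3 SD above the plate norm, cut at about 30% in these data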; also: 0% is about no effect
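Tetracycline-induced Hek293 Trex D2 cells, force-coupled to calcium, loaded with no-wash calcium dye. Compound added with 180 s kinetic read for agonism, then EC20 dopamine and a further 180 s read for potentiation.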
* hit, by the source's call; ? = inconclusive; · = no result shown.

SMILES	D2 PAM-1	D2 antagonist	D2 ag-1	D2 ag-2	D2 PAM-2
CCOC(=O)Cn1c(=O)cc(C(F)(F)C(F)(F)F)c2c(C)nn(CC)c21	·	·	·	·	3
O=C1c2ccccc2S(=O)(=O)c2cc(C(=O)N(c3ccccn3)c3ccccn3)ccc21	?	22	37*	6	17
O=C(NCCCn1ccnc1)C(=O)NCC(c1ccco1)N1CCN(c2ccc(F)cc2)CC1 (stereo not drawn)	-11	7	4	3	1
COc1ccc(NC(=O)C2=CC(c3ccc(C)cc3)=NS(=O)(=O)N2C)cc1OC	-16	22	0	-2	-19
COc1cc(S(=O)(=O)N2CCCCC2)ccc1NC(=O)c1ccncc1	-2	37*	0	-2	3
C/C(CC(=O)Nc1ccc2c(c1)OCCO2)=N\NC(=O)COc1ccccc1C	-8	-20	0	-1	-8
O=C(Nc1ccccc1Cl)C1CC(=O)N(Cc2ccco2)C1 (stereo not drawn)	0	-13	0	-1	-3
C/C(=N\NC(=O)c1c(Cl)c(C)nn1C)c1cccc(NC(=O)c2cccc(F)c2)c1	-22	49*	0	-4	-16
Cc1ccc(CC(=O)NCc2ccc(Cl)cc2)cc1	-8	53*	-1	-2	1
CC(C)(C)C(=O)NC1CCN(C(=O)N2CCCC2)CC1	5	32*	1	2	·
COc1ccc(-c2noc(-c3ccccc3C(=O)NCc3ccco3)n2)cc1	-20	4	0	-8	-4
Cc1cccc(N2CCN(C(=O)C3CCN(C(=O)c4cc5sccc5n4C)CC3)CC2C)c1 (stereo not drawn)	·	·	2	·	23
COc1ccc(C(NC(=O)CNC(C)=O)C(=O)Nc2ccc(C(C)C)cc2)cc1 (stereo not drawn)	-3	37*	0	-1	-5
CN(c1ccc(C(=O)Nc2ccc3c(c2)OCO3)cc1)S(C)(=O)=O	-13	0	0	-4	-3
Cc1ccc(Nc2cc(-c3ccccc3)nc3ncnn23)cc1	-8	33*	0	-3	-1
COc1ccccc1C/C(N)=N/OC(=O)c1cccs1	53*	3	0	?	-4
CC1CC(C)CN(C(=O)COC(=O)c2cccc([N+](=O)[O-])c2)C1 (stereo not drawn)	-7	2	0	-1	-1
Cc1cc(=O)oc2cc(OCC(=O)N3CCCC3)ccc12	-5	·	·	-3	·
CCOC(=O)N1CCC(NC(=O)c2c(C)nn(-c3cccc(C)c3)c2-n2cccc2)CC1	·	·	0	·	-5
CCN(Cc1ccccc1)Cc1ccc(OCc2ccccc2)cc1	-68	31*	-2	-4	-8
COc1ccc(C(CNC(=S)NCc2ccccc2)N2CCCC2)cc1 (stereo not drawn)	-17	41*	0	-5	-18
Cc1ccc(CC2(C)C(=O)Nc3c(Cl)ccc(Cl)c32)cc1 (stereo not drawn)	-11	·	·	-6	·
O=S(=O)(c1ccc(SCCO)nc1)N1CCCC1	11	3	1	0	49*
COc1ccc(OC)c(C(O)c2ncc(-c3ccccc3OC)[nH]2)c1 (stereo not drawn)	-7	·	·	6	·
O=C(NCC1OCCc2ccccc21)c1cc(COc2ccc(F)cc2Cl)on1 (stereo not drawn)	-9	50*	1	-3	-10
SMILES	D2 PAM-1	D2 antagonist	D2 ag-1	D2 ag-2	D2 PAM-2
COc1ccccc1N1CCN(S(=O)(=O)/C=C/c2ccccc2)CC1	14	54*	1	-2	-1
CSCCC(NC(=O)c1ccco1)C(=O)N1CCN(C(c2ccccc2)c2ccccc2)CC1 (stereo not drawn)	-8	34*	-1	-1	11
CC1=CC(C)(C)Nc2ccc(OC(=O)CN3C(=O)c4ccccc4C3=O)cc21	113*	1	-2	15	5
O=C(NCCS(=O)(=O)N1CCN(c2ccc(F)cc2)CC1)c1ccco1	-7	33*	0	-4	-13
COc1ccccc1C1CCN(c2ccc(CO)cc2[N+](=O)[O-])CC1	-6	-11	2	1	0
Cc1ccccc1NCC(=O)N/N=C/c1c(C)c(C(=O)c2ccc(Cl)cc2)n2ccccc12	-16	32*	2	-1	-3
CCOC(=O)c1ccc(NC(=O)c2nn(C)c3c2COc2ccccc2-3)cc1	·	·	-1	·	4
CCOc1ccc(S(=O)(=O)c2ccc(C)cc2)c2c1no[n+]2[O-]	-4	·	·	-1	·
CCCc1cc(=O)[nH]c(SCC(=O)N2CCOCC2)n1	-2	-1	1	-8	-2
CC(C)c1ccc(OC(=O)c2cc(-c3ccccc3)on2)cc1	·	·	·	·	-1
O=C(Nc1cccc(S(=O)(=O)N2CCCCC2)c1)c1ccc(OCC2CCCO2)cc1 (stereo not drawn)	-2	-1	0	-3	-2
COC(=O)c1ccc(NC(=O)C(C)N2Cc3ccccc3C2=O)cc1 (stereo not drawn)	·	·	-1	·	1
CCN(CC)CCCCN1c2ccccc2Sc2ccccc21	-20	47*	0	-5	-20
Cc1ccc2occ(CC(=O)Nc3ccc(S(=O)(=O)N4CCCC(C)C4)cc3)c2c1 (stereo not drawn)	·	·	2	·	15
Cc1ccc2c(c1)c1c(c(=O)n(-c3ccccc3)c(=O)n1CC(=O)NCCC1=CCCCC1)n2C	·	·	0	·	-5
COc1ccc(-n2c(=O)c3c(c4cc(OC)ccc4n3C)n(Cc3c(F)cccc3Cl)c2=O)cc1	·	·	2	·	-4
COc1ccc(C(CNC(=O)c2cc(F)c(F)c(F)c2F)N2CCOCC2)cc1 (stereo not drawn)	-11	40*	-1	-3	-5
CCOC(=O)c1c(NC(=O)COC(=O)CNC(=O)c2ccc(Cl)cc2Cl)sc(C(=O)N(C)C)c1C	-5	9	-1	-1	32*
Cc1ccc(C)c(NC(=O)CSc2ccc(S(=O)(=O)N3CCCC3)cn2)c1	-8	39*	0	3	-11
Brc1ccc(-c2cn3nc4c(nc3n2)CCCC4)cc1	-10	8	0	-1	-7
CC1(CCC(=O)O)C(=O)CCC2C1CCC1(C)C2CCC1(C)O (stereo not drawn)	-1	·	·	-2	·
O=C(Oc1ccccc1F)c1ccc2c(=O)n3c(nc2c1)CCC3	6	32*	0	-1	-7
CN(C)/C=C/C(=O)c1ccc2noc(-c3cccc(F)c3)c2c1	-4	-11	0	46*	-2
